# Insulin prom up: MIN6 insulin promoter up-regulation. MIN6 insulin promoter-GFP reporter, high-content imaging; hits give high values. z-score at 5 µM. 190,000 compounds, 0.3% hits. AID 1625;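 active means z-score above 3 at 5 µM with at least 500 cells counted in the well; inconclusive means wells under 500 cells, flagged as cytotoxic or low count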
# INS promoter inh: TRM-6 insulin promoter activity inhibition. 130,000 compounds, 0.9% hits. inhibition, % at 2 µM. TRM-6 cells (human fetal islet line), insulin promoter-eGFP reporter, imaging; reporter expression induced with tamoxifen;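 active means inhibition above the mean plus 3 SD, with well images judged a real hit on visual review, cut at about 60% in these data, passing the limit was not always enough; inconclusive means inhibition over the cutoff but images rejected on review; inactive means inhibition not above the cutoff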
# Cl transport mod: KCC2 (human) Cl- transport modulation; KCC2 cells, thallium flux FluoZin-2 fluorescence; B-score of Tl+ flux slope (higher = more flux/activation; lower = inhibition) at 10 µM; 190,000 compounds, 2.2% hits;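 active means thallium flux slope and its plate-corrected score both differing from the plate sample mean at a set confidence after two filtering rounds, in either direction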;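 further: slope of fluorescence scaled to starting intensity during 10 to 20 s after thallium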
# ROMK mod: modulates human ROMK potassium channel activity; P48048; Tet-inducible ROMK, thallium flux fluorescence; actives lie on both sides; B-score at 10 µM; 130,000 compounds, 2% hits;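 active means signal ratio slope over the read window, or its plate-corrected B-score, at least 3 SD from the plate mean, either direction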;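 further: B-score of the F/F0 ratio slope over 7 to 12 s after thallium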
# Target sequence (P48048 whole entry, looked up): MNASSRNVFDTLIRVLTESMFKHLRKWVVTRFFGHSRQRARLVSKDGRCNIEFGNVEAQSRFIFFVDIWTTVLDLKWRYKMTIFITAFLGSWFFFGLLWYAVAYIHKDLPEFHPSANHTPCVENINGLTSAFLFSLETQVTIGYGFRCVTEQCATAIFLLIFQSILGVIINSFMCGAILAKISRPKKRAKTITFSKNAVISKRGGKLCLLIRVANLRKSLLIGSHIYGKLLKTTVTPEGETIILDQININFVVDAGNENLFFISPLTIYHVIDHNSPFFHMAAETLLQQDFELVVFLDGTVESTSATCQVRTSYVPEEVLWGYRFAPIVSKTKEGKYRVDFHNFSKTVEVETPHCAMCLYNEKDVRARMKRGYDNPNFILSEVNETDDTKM
# Lmaj promast: Leishmania major promastigote growth inhibition. Leishmania major promastigotes, resazurin fluorescence viability. inhibition, % at 10 µM. 200,000 compounds, 9% hits; in the data active means inhibition above about 50%;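 further: promastigotes grown with compound for 44 hours at 28 °C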
# WT yeast gro inh: growth inhibition of WT yeast, mitochondrial fusion screen. 190,000 compounds, 2.1% hits. mitochondrial fusion phenotypic screen, WT strain. inhibition, % at 10 µM; in the data active means inhibition above about 58%; tested in S. cerevisiae
# ROMK hit retest: retested hit modulating human ROMK potassium channel; 3,000 compounds, 54% hits; ROMK thallium flux, fluorescence ratio; hits give low values; AID 1917; shares compounds with ROMK mod; normalized thallium flux (F/F0 slope) at 10 µM;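 active means Flux at 10 µM at least 3 SD below or above vehicle control mean in one or both replicates; inconclusive means no clear call, values can overlap the other calls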
# * = called active by the depositor; i = inactive; ? = inconclusive; · = not tested or not shown. Hits are enriched below; roughly 12% of the tested compounds scored in any of these assays.
SMILES,Insulin prom up,INS promoter inh,Cl transport mod,ROMK mod,Lmaj promast,WT yeast gro inh,ROMK hit retest
Cc1cc(S(=O)(=O)NC(C)C)ccc1OCC(=O)NCc1ccccc1,0.4,·,-1.5,-0.71,-6,-7,·
CCOC(=O)N1CCN(c2ccc(S(=O)(=O)N(Cc3ccccc3)Cc3ccccc3)cn2)CC1,-1.1,-27,-0.089,·,31,-8,0.075
CC(C)(C)OC(=O)NCCCCCc1nnc(SCC(=O)Nc2cccc(Cl)c2)o1,1,-50,·,-4.9*,0,11,0.064*
CC(=O)N1CCN(c2ccccc2NC(=O)COc2ccccc2C)CC1,-0.8,-127,-1.4,0.19,-1,2,·
N=c1c2c(ncn1CCCO)Oc1ccc3ccccc3c1C2c1ccccc1 (stereo not given),-0.58,·,0.29,-1.2,·,·,·
Cc1ccc(C)c(N(C)C(=O)c2cc3c(=O)[nH]c4ccc(C)cc4c3s2)c1,-0.49,·,-0.6,-0.64,·,·,·
O=C(COC(=O)CSc1ccc2ccccc2c1)NC1CC1,-0.74,·,0.32,·,-8,-16,·
C=C(C)CNC(=O)c1ccc(OC2CCN(S(=O)(=O)N(C)C)CC2)cc1,-0.66,·,0.15,0.061,-4,8,·
c1ccc(-c2nc(NCCCn3ccnc3)c3ccccc3n2)cc1,-0.84,43,0.34,-3.6*,54*,6,0.06*
Cc1cc(C)cc(NC(=O)N2CCN(C/C=C/c3ccccc3)CC2)c1,0.08,·,-0.0093,-4.2*,4,19,0.067*
CC(C)N(CCn1c(=S)[nH]c2ccccc2c1=O)C(C)C,1,48,1.8,3.2*,14,6,0.068*
COc1ccc(CNc2oc(COc3ccc(Cl)cc3)nc2C#N)cc1,-0.18,·,-1.9,-2.1*,-5,71*,0.073
CCOCc1nnc(NC(=O)c2c(OC)cccc2OC)s1,0.74,32,·,3.3*,-5,6,?
CCOC(=O)CNC(=O)CCCCCC(=O)NCC(=O)OCC,-0.27,30,0.14,0.092,-9,16,0.071
CCOc1cc(C2C(C#N)=C(N)OC(C)=C2C(C)=O)c(Br)c(Br)c1OC(C)C (stereo not given),·,-31,-0.52,-3.6*,64*,28,0.079
CCN(CC)c1ccc(C=Nc2ccc(N(C)C)cc2)c(O)c1,0.15,-13,0.27,-2.7*,2,16,?
CC[C@H](C)[C@H](NC(N)=O)C(=O)Nc1ccc(OC)c(Cl)c1,-0.3,-38,-0.019,0.7,-2,-17,·
C=C1CC2C3CC[C@@]4(OCOC45COCO5)[C@@]3(C)C(O)CC2[C@@]2(C)CCC(=O)C=C12 (stereo not given in full),0.07,8,0.17,0.044,35,0,·
NS(=O)(=O)c1ccc(CCNC(=O)c2ccc(C#CC3(O)CCCCC3)cc2)cc1,0.65,-75,0.14,-0.43,-5,-42,0.082
CCCc1cnc(N2CCN(S(C)(=O)=O)CC2)nc1,-1.8,·,0.71,·,·,·,·
CN(/C=C/C(=C/C=[N+](C)c1ccccc1)OCCCS(=O)(=O)[O-])c1ccccc1,0.14,0,0.4,-3.5*,1,15,0.056*
CCCCCCC1CC(=O)NC(=O)N1 (stereo not given),-0.43,·,0.24,1.3,·,·,·
Cc1nn(-c2ccccc2)c(N2CCCC2)c1/C=C1\N=C(c2ccc(F)cc2)OC1=O,-0.03,33,-0.076,-1.5*,-6,21,0.066*
COc1ccc(C2CC(=O)Oc3c(C(CCN4CCCC(C)C4)c4ccc(N(C)C)cc4)c(OC)cc(OC)c32)cc1 (stereo not given),0.95,·,0.012,·,·,·,0.059*
CCOC(=O)C1CCCN(C(=O)c2ccccc2[N+](=O)[O-])C1 (stereo not given),1.7,·,-0.0042,·,-6,-9,·
SMILES,Insulin prom up,INS promoter inh,Cl transport mod,ROMK mod,Lmaj promast,WT yeast gro inh,ROMK hit retest
CCCc1nnc(NC(=O)CCC(=O)NC2CCCc3ccccc32)s1 (stereo not given),2.2,-30,-0.27,·,7,-5,·
CN(/C=C/C(=C\C=[N+](C)c1ccccc1)OCCCS(=O)(=O)[O-])c1ccccc1,0.15,·,-0.016,-3.1*,-4,-2,0.061*
CN(C)C(CNC(=O)c1cccc(OC(F)F)c1)c1ccco1 (stereo not given),0.11,-24,1.2,1.1*,59*,-1,0.088
CCOC(=O)c1ccc(N2N=C(C)/C(=C/C=C/c3ccco3)C2=O)cc1,0.39,43,-0.94,0.42,30,2,·
COc1ccc(NC(=O)c2cnc3sccn3c2=O)cc1,0.53,·,0.0051,·,-5,7,·
N#C/C(=C\c1ccc(N2CCOCC2)o1)C(=O)NCC1CCCO1 (stereo not given),0.95,·,i,-4.2*,-4,-4,0.038*
CCOCCCNC(=O)/C(C#N)=C/c1ccccc1F,-0.32,·,0.31,-3.9*,28,14,0.052*
O=C(CSc1n[nH]c(-c2ccccc2)n1)Nc1ncccn1,0.59,·,0.39,1.8,-2,1,·
O=C1CCC(C(=O)OCC(=O)c2c[nH]c3ccccc23)=NN1,-0.08,0,0.51,0.18,-7,-11,·
N#C/C(=C\c1cccnc1)C(=O)Nc1cccc2ccccc12,1,-15,0.34,-2.4*,4,2,0.046*
Fc1ccc(NCc2nnc(SCc3ccccc3)o2)cc1,0.19,·,-3,-0.43,-4,11,·
O=C(O)c1ccc2nc(-c3ccccc3)c(-c3ccccc3)nc2c1,0.84,50,-1.8,·,29,-4,·
CCn1cc(C(=O)N2CCN(c3cccc(Cl)c3)CC2)c2cc(OC)c(OC)cc2c1=O,-0.42,46,-0.51,1.3*,92*,-10,0.071
Cc1cc(C)c2[nH]c(=O)c(C(c3nnnn3C(C)(C)C)N(Cc3ccco3)CC3CCCO3)cc2c1 (stereo not given),·,-9,0.0016,-3.3*,45,6,0.058*
Cc1cc(C(=O)N/N=C/c2cccn2C)n[nH]1,-0.72,-3,0.15,0.32,-3,1,·
N/C(=N/O)c1ccccc1N1CCC(Cc2ccccc2)CC1,0.05,·,-3.1,-4.5*,23,70*,0.074
CCOC(=O)C1CCCn2c1nc1sc3c(c1c2=O)CCCC3 (stereo not given),0.3,40,-0.0042,·,1,-7,·
CCOc1cc2c3c(c1)C(C)=CC(C)(C)N3C(=O)C2=O,0.48,13,-0.1,3.2*,41,-4,0.077
CCNCCC(CCC(C)C)c1ccc2c(c1)OCO2 (stereo not given),0.38,·,-0.032,·,·,·,·
CCCn1c(=S)[nH]c2cc(C(=O)N3CCCC(C(=O)OCC)C3)ccc2c1=O (stereo not given),·,-100,·,-3.2*,1,5,0.06*
CCCCCC(=O)N1CCCC(c2nc(-c3ccc(OC)cc3)no2)C1 (stereo not given),-0.67,-77,-1.7,·,7,26,·
